EWS-Fli inh: EWS/Fli-driven NR0B1 reporter inhibitors, primary screen, A673 cells, NR0B1 luciferase, luminescence, MLPCN library. viability-normalised. inhibition, % at 12.6 µM. 350,000 compounds, 0.67% hits;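 active = mean inhibition of at least 50% after viability correction, with every replicate also passing that limit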;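 also: firefly luciferase signal divided by Alamar Blue viability fluorescence both relative to DMSO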
PAX8 reporter: inhibitors of PAX8-driven TPO luciferase reporter, primary screen, RMG-I cells, single concentration | SteadyGlo, 24 h | inhibition, % at 12.6 µM | 360,000 compounds, 1.2% hits | AID 652154, 2013;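 active = mean replicate inhibition at least 60% with every replicate also reaching 60%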;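 also: luciferase light reporting Pax8 driven TPO promoter activity; plate controls were median of neutral control wells for no effect and mitoxantrone controls for full effect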
LGR2 antag: inhibitors of bursicon-induced LGR2 CRE-luciferase signal, primary screen, cell-based, HEK293, CRE-luciferase reporter, bursicon stimulation | AID 720647, 2013 | 380,000 compounds, 0.35% hits | Drosophila bursicon receptor LGR2 (rickets) | inhibition, % at 9.99 µM | bursicon-stimulated, 4 h;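 active = drop in luminescence signal, shown as inhibition above about 50% in the replicate tests, limit read from the data, passing the limit was not always enough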;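 also: agonist challenge used bursicon conditioned medium at about half maximal strength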
EBV LMP1 NFkB: EBV LMP1-driven NF-kappaB luciferase reporter inhibitors, primary screen, cell-based, luminescence, single point; LMP1-induced NF-kappaB luciferase reporter cells; inhibition, % at 12.5 µM; 350,000 compounds, 0.69% hits; AID 504558, 2011; in the data active = inhibition above about 41%;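 also: 0% = neutral control wells and 100% = reference inhibitor control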
MITF TRPM1 inh: inhibitors of MITF-dependent TRPM1 promoter reporter, primary screen, cell-based, SK-MEL-5, single point, luciferase; AID 488899, 2010; SK-MEL-5 TRPM1 promoter luciferase, 24 h; inhibition, % at 12.5 µM; 330,000 compounds, 0.83% hits;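 active = mean inhibition across replicates of 60% or more, whatever share of single replicates reaches that level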
PGC1a acetyl inh: inhibitors of PGC1a acetylation signal, primary screen, cell-based, U2OS, AlphaScreen, inhibitor mode; AlphaScreen anti-acetyl-lysine; with virally co-expressed GCN5 acetyltransferase; 350,000 compounds, 0.17% hits; inhibition, % at 15.6 µM;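 active = every replicate shows inhibition of at least 40%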;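 also: 0% = neutral control wells and 100% = positive control wells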
DNA binder FP: DNA binders by acridine orange displacement, dose response, counter-screen for EWS/Fli inhibitor project, biochemical, fluorescence polarization, cherry-pick | shares compounds with EWS-Fli inh | salmon sperm DNA acridine orange fluorescence polarization | AC35, µM (series often up to 68 µM), without a hit: at the highest dose activity change, negative = DNA binding | 640 compounds, 2% hits | AID 720586, 2013;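 active = fitted curve reaches a 35% signal fall AC35 below twice the sample's top valid tested dose, actives reach about 48 µM in these data; inactive = the rest, including activity in the rising direction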;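 also: lower polarization ratio signals compound binding to DNA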
An asterisk follows results filed as active; nt = no result shown. An excerpt weighted towards active compounds, which were near 2.2% of everything screened.

SMILES	EWS-Fli inh	PAX8 reporter	LGR2 antag	EBV LMP1 NFkB	MITF TRPM1 inh	PGC1a acetyl inh	DNA binder FP
C=C1C(=O)OC2C1CCC(C)C1(O)C=CC(=O)C21C (stereo not drawn)	62.1*	nt	40.5	-73.6	74.8*	-115.4	-8.7%
O=C(Nc1ccc(OC(=O)N2CCCCC2)cc1)N1CCOCC1	75.8*	58.4	11.9	29.5	66.2*	2.5	-2.4%
C/C=C/c1ccc(C2[C@@H]3CN(C(=O)C4CCOCC4)C[C@H]2N3)cc1 (stereo partly drawn)	-17.8	-9.6	-1.1	nt	nt	2.9	nt
CC(C)c1oc(=O)cc2c1[C@@H](O)[C@H]1OC(=O)[C@@]3(C)CC[C@@H](O)[C@@]2(C)C13 (stereo partly drawn)	62.4*	36.8	67.0*	0.3	59.9	nt	-3.1%
CCOC(=O)[C@]12Cc3ccc(C)cc3[C@H]1N(C1CCCCC1)C(=O)c1ccccc12	59.1*	81.5*	52.9*	nt	nt	nt	15.3%
c1cncc(-c2ccc(C3[C@H]4CNC[C@@H]3N4CC3CC3)cc2)c1 (stereo partly drawn)	-11.6	-8.7	-4.0	nt	nt	7.7	nt
CCOC(=O)[C@]12Cc3cc(Cl)ccc3[C@H]1N(Cc1ccccc1)C(=O)c1ccccc12	11.7	25.8	32.0	-5.5	-2.7	nt	nt
C[C@@H]1O[C@@H](O[C@H]2C[C@@H](O)[C@]3(CO)[C@@H]4C(CC[C@]3(O)C2)[C@@]2(O)CC[C@H](C3COC(=O)C3)[C@@]2(C)C[C@H]4O)[C@H](O)[C@H](O)[C@H]1O (stereo partly drawn)	71.7*	85.9*	73.1*	53.2*	78.9*	nt	-16.0%
COC1C(O)C(C)OC(OC2C(Oc3cccc4c(O)c5c(=O)oc6ccc(C)c7c(=O)oc(c34)c5c67)OC(C)C(O)C2O)C1O (stereo not drawn)	68.8*	nt	18.2	-60.5	49.7	0.1	-7.0%
O=C1NC(=O)N(Cc2ccco2)C(=O)/C1=C/C=C/c1ccco1	60.6*	13.7	2.5	-36.2	95.4*	nt	-1.0%
COC(=O)[C@@H]1[C@@H](CO)[C@@H]2Cn3c(ccc(-c4ccc(F)cc4)c3=O)[C@H]1N2Cc1ccccc1	-5.5	-14.8	-6.8	nt	nt	nt	nt
O=C(O)[C@H]1[C@H](CO)[C@H]2Cn3c(ccc(-c4ccccc4)c3=O)[C@@H]1N2CC1CCCCC1	1.7	-10.4	-5.7	nt	nt	nt	nt
O=C(Cc1ccccn1)N1CCCCN2[C@@H](CO)[C@@H](c3ccc(Br)cc3)[C@@H]2C1	-2.2	-9.3	-31.7	nt	nt	-0.1	nt
